Test results taken from PubChem BioAssay (EPA / NIEHS).
Records with an inconclusive call do not appear. Some compounds were tested as several samples or in several runs, with calls that do not always agree. Activity calls are given as the source filed them. The calls were made as follows, unless noted: active = hit-call score of the fitted dose curve at least 0.9, where 1 is the maximum; inactive = score below 0.9.

Experiments:
[1] = target: human RAR-related Orphan Receptor gamma (RORg), RORC (gene 6097) (UniProt P51449); experiment: ATG_RORg_TRANS: Attagene TRANS-FACTORIAL HepG2 Assay for human RAR-related Orphan Receptor gamma (RORg) (AID 2283011; active = hit-call score of the fitted dose curve at least 0.9, where 1 is the maximum)
In short: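 Transient MRTU transfection of HepG2 (TRANS format, exogenous NR-Gal4 chimera). 24 h dosing. Total RNA → oligo(dT) RT → PCR → 6-FAM labelling → HpaI cut → CE. Gain vs DMSO.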

[2] = read-out: E-selectin (Homo sapiens) (UniProt P16581); experiment: BSK_3C_Eselectin: BioMAP Diversity Plus: 3C Assay for Eselectin Biomarker Activity (AID 2283015); conditions: primary human endothelial cells (HUVEC); actives raise or lower the signal;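 as to outcome: cell surface E-selectin protein quantified by ELISA 24 h after dosing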
In short: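 HUVEC, 3C stimulation; compound exposure 24 h; E-selectin by ELISA; gain- or loss-of-signal fitted bidirectionally vs DMSO baseline.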

[3] = read-out: Interleukin-1 alpha (IL1a), IL1A (gene 3552); experiment: BSK_BE3C_IL1a: BioMAP Diversity Plus: BE3C Assay for Interleukin-1 alpha (IL1a) Biomarker Activity (AID 2283016); conditions: primary human bronchial epithelial cells; actives raise or lower the signal
In short: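 ELISA read-out of IL-1a from human lung bronchial epithelial primary cells, 24 h post-dose. Gain or loss of signal fitted relative to DMSO negative control.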

[4] = read-out: Monocyte Chemoattractant Protein-1 (MCP1), CCL2 (gene 6347); experiment: BSK_3C_MCP1: BioMAP Diversity Plus: 3C Assay for Monocyte Chemoattractant Protein-1 (MCP1) Biomarker Activity (AID 2283017); conditions: primary human endothelial cells (HUVEC); actives raise or lower the signal
In short: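 HUVEC, 3C system; 24 h chemical exposure; MCP-1 by ELISA; bidirectional curve fit vs DMSO baseline.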

[5] = read-out: Monocyte Chemoattractant Protein-1 (MCP1), CCL2 (gene 6347); experiment: BSK_4H_MCP1: BioMAP Diversity Plus: 4H Assay for Monocyte Chemoattractant Protein-1 (MCP1) Biomarker Activity (AID 2283018); conditions: primary human endothelial cells (HUVEC); actives raise or lower the signal
In short: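 HUVEC primary cells, 24 h post-dose, MCP-1 by ELISA. Gain or loss of signal fitted bidirectionally vs DMSO baseline. Cytotoxicity: SRB stain (0.1% after 10% TCA fixation), read 560 nm, parallel cultures.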

[6] = read-out: Human Leukocyte Antigen - DR isotype (HLADR), HLA-DRA (gene 3122); experiment: BSK_3C_HLADR: BioMAP Diversity Plus: 3C Assay for Human Leukocyte Antigen - DR isotype (HLADR) Biomarker Activity (AID 2283019); conditions: primary human endothelial cells (HUVEC); actives raise or lower the signal;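 as to outcome: ELISA of cell-surface HLA-DR on HUVEC 24 h after dosing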
In short: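 HUVEC, 3C stimulation, 24 h post-dose; HLA-DR by ELISA; bidirectional curve fit vs DMSO baseline; gain or loss of signal scored.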

[7] = read-out: Interleukin-8 (IL8), CXCL8 (gene 3576); experiment: BSK_3C_IL8: BioMAP Diversity Plus: 3C Assay for Interleukin-8 (IL8) Biomarker Activity (AID 2283020); conditions: primary human endothelial cells (HUVEC); actives raise or lower the signal
In short: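 HUVEC, 3C stimulation; 24 h compound exposure; IL-8 read by ELISA; gain or loss of signal fitted relative to DMSO control.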

[8] = target: human Retinoid X Receptor beta (RXRb), RXRB (gene 6257) (UniProt P28702); experiment: ATG_RXRb_TRANS: Attagene TRANS-FACTORIAL HepG2 Assay for human Retinoid X Receptor beta (RXRb) (AID 2283013; active = hit-call score of the fitted dose curve at least 0.9, where 1 is the maximum)
In short: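 Read-out: reporter mRNA induction via RT-PCR plus capillary electrophoresis fluorescence, analysed as signal increase relative to DMSO. Cells were human HepG2, transiently transfected with GAL4-UAS reporter constructs and chimeric receptor-Gal4 fusions, dosed for 24 h.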

[9] = target: Retinoic acid receptor RXR-alpha (Homo sapiens) (UniProt P19793); experiment: ATG_RXRa_TRANS: Attagene TRANS-FACTORIAL HepG2 Assay for human Retinoid X Receptor alpha (RXRa) (AID 2283012; active = hit-call score of the fitted dose curve at least 0.9, where 1 is the maximum)
In short: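 Read-out: fluorescent reporter-transcript fragments quantified by capillary electrophoresis after RT-PCR. Transiently transfected HepG2 cells carrying GAL4-UAS reporters and NR-GAL4 chimeras were exposed to chemical for 24 h; activity scored as increase over DMSO.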

[10] = target: human Thyroid Receptor alpha (THRa1), THRA (gene 7067) (UniProt P10827); experiment: ATG_THRa1_TRANS: Attagene TRANS-FACTORIAL HepG2 Assay for human Thyroid Receptor alpha (THRa1) (AID 2283014; active = hit-call score of the fitted dose curve at least 0.9, where 1 is the maximum)
In short: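 Transient HepG2 transfection, NR-Gal4 chimera driving GAL4-UAS reporters; 24 h compound exposure; total RNA, oligo(dT) RT, PCR, fluorescent primer extension, capillary electrophoresis. Upward direction vs DMSO control.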

Chain of human Retinoid X Receptor beta (RXRb), RXRB (gene 6257) (P28702 whole entry, looked up, the tested form may be a part): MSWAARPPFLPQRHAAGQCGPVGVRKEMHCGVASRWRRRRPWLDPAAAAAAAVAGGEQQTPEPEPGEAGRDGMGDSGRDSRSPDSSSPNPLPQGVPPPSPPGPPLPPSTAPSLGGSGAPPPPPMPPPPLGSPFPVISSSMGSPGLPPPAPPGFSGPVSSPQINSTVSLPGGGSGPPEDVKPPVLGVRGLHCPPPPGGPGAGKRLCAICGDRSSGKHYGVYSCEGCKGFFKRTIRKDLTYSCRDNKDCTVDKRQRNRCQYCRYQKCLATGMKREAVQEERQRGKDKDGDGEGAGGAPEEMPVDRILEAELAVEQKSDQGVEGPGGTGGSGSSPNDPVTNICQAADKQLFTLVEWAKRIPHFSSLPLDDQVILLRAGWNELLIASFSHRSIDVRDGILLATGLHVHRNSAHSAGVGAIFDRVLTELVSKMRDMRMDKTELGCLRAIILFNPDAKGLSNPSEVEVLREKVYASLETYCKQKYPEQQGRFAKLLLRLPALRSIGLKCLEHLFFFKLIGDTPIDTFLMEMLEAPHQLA
Chain of human Thyroid Receptor alpha (THRa1), THRA (gene 7067) (P10827 whole entry, looked up, the tested form may be a part): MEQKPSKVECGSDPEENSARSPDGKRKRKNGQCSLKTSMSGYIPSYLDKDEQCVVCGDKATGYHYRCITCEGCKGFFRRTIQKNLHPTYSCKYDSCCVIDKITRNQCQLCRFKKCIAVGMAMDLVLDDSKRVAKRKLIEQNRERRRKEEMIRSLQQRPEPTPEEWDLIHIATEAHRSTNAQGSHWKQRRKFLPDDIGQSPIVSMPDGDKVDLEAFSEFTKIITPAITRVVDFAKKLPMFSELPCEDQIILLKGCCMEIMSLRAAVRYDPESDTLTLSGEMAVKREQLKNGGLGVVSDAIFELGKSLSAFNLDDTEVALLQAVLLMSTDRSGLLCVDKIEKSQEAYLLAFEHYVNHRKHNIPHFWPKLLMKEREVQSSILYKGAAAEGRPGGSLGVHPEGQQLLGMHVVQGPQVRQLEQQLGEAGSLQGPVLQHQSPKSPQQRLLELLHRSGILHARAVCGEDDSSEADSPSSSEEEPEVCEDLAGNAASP
Chain of E-selectin (Homo sapiens) (P16581 whole entry, looked up): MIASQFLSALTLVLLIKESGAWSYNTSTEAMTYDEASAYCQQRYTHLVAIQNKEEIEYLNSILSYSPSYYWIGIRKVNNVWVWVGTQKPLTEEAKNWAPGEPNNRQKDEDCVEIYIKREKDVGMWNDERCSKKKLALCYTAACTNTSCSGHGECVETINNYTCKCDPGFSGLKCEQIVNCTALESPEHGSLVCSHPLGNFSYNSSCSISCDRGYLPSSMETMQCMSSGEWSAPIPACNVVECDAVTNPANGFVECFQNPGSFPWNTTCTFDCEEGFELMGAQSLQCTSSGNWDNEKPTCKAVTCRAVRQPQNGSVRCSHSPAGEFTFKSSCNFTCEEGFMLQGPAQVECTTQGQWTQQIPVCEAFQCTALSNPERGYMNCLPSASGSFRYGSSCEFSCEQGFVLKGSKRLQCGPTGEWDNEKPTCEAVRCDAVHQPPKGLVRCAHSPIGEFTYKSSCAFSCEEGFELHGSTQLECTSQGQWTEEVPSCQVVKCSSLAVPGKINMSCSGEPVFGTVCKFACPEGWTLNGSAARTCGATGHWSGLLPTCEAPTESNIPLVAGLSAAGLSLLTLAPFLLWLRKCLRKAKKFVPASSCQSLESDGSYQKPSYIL
Chain of Retinoic acid receptor RXR-alpha (Homo sapiens) (P19793 whole entry, looked up, the tested form may be a part): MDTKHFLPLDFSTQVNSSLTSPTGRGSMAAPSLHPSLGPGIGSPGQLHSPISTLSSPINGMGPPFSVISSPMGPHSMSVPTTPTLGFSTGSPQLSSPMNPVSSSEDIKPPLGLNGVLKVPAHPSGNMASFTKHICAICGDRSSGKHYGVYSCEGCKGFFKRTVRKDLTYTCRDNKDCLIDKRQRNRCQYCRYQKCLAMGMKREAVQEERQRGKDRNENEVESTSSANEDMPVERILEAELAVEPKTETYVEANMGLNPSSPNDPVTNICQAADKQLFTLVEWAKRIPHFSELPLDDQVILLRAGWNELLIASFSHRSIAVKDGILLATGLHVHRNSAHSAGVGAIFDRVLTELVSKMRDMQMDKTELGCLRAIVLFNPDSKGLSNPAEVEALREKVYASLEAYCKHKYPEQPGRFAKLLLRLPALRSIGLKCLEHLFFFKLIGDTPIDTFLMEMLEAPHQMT
Chain of human RAR-related Orphan Receptor gamma (RORg), RORC (gene 6097) (P51449 whole entry, looked up, the tested form may be a part): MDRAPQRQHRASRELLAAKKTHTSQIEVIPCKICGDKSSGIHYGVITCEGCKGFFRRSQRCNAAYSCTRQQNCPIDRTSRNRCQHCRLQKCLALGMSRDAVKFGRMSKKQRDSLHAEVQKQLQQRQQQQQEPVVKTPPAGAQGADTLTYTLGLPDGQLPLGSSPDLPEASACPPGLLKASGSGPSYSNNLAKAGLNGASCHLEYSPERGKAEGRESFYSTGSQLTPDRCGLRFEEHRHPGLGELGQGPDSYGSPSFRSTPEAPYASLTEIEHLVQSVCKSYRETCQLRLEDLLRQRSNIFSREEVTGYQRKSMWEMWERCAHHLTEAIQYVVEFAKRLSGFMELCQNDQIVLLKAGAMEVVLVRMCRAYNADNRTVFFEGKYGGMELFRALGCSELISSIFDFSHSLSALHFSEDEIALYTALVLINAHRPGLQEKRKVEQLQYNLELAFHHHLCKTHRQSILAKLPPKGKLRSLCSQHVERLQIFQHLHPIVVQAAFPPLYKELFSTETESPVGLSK

Structure (SMILES): CC(=O)N1CCN(c2ccc(OC[C@H]3CO[C@](Cn4ccnc4)(c4ccc(Cl)cc4Cl)O3)cc2)CC1
- outcome [1]: inactive
- outcome [2]: inactive
- outcome [3]: inactive
- AC50 [4]: 31.9 µM (active)
- AC50 [5]: 26.4 µM (active)
- AC50 [6]: 25.2 µM (active)
- AC50 [7]: 31.3 µM (active)

Structure (SMILES): CN1C(=O)CC[C@H]1c1cccnc1
- outcome [1]: inactive
- outcome [8]: inactive
- outcome [2]: inactive
- outcome [3]: inactive
- outcome [4]: inactive
- outcome [5]: inactive
- outcome [6]: inactive

Structure (SMILES): CCCCCCCCOC(=O)c1cc(O)c(O)c(O)c1
- outcome [9]: inactive
- outcome [8]: inactive
- outcome [10]: inactive
- AC50 [2]: 38.8 µM (active)
- AC50 [3]: 33.4 µM (active)
- AC50 [4]: 31.8 µM (active)
- AC50 [5]: 8.64 µM (active)
- AC50 [6]: 15.3 µM (active)

Structure (SMILES): CC(O)CC(C)(C)O (stereo not drawn)
- outcome [1]: inactive
- outcome [9]: inactive
- outcome [8]: inactive
- outcome [10]: inactive
- outcome [2]: inactive
- outcome [3]: inactive
- outcome [4]: inactive
- outcome [5]: inactive
- outcome [6]: inactive
- outcome [7]: inactive

Structure (SMILES): CCCCCCCC[Si](OCC)(OCC)OCC
- outcome [9]: inactive
- AC50 [8]: 26.8 µM (active)
- outcome [8]: inactive
- outcome [10]: inactive
- AC50 [2]: 17.5 µM (active)
- outcome [3]: inactive
- AC50 [4]: 31.2 µM (active)
- AC50 [5]: 29.5 µM (active)
- AC50 [6]: 23.3 µM (active)

Structure (SMILES): OC12N=C(c3ccccc3)SC1Cc1cc(Cl)ccc12 (stereo not drawn)
- outcome [1]: inactive
- outcome [9]: inactive
- outcome [8]: inactive
- outcome [2]: inactive
- outcome [3]: inactive
- outcome [4]: inactive
- outcome [5]: inactive
- AC50 [6]: 33.8 µM (active)

Structure (SMILES): O=C(O)c1ccccc1-n1cc(C(=O)O)c(=O)c2cc(Nc3c(F)cc(F)cc3Cl)c(Cl)cc21
- outcome [1]: inactive
- outcome [10]: inactive
- outcome [2]: inactive
- outcome [3]: inactive
- outcome [4]: inactive
- outcome [5]: inactive
- outcome [6]: inactive

Structure (SMILES): Clc1cc(Cl)c2c(c1)N=C1CCCCCN1C2
- outcome [1]: inactive
- outcome [9]: inactive
- outcome [2]: inactive
- outcome [3]: inactive
- outcome [4]: inactive
- outcome [5]: inactive
- outcome [6]: inactive

Structure (SMILES): c1ccc2ccccc2c1
- outcome [1]: inactive
- outcome [9]: inactive
- AC50 [8]: 38.9 µM (active)
- outcome [8]: inactive
- outcome [10]: inactive
- outcome [2]: inactive
- outcome [3]: inactive
- outcome [4]: inactive
- outcome [5]: inactive
- outcome [6]: inactive
